Measured values reported in PubChem BioAssay AID1159506 (National Center for Advancing Translational Sciences (NCATS), 2015).
In all, about 59,000 sequences were measured (the read-out: median about -0.00055, lowest 2% from about -2 on). This excerpt belongs to a sample that is enriched for the lowest values.

Assay: Identification of proteins required for the processing of the EWS-FLI1 nascent transcript;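 further: robust z of luciferase light less the median z of siRNAs with the same seed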
Settings: TC32 Ewing sarcoma NR0B1-luc vs CMV-luc (EWS-FLI1 target promoter against control promoter), 48 h; screened at 20 nM (by protocol)
How it was run: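 Three siRNAs per gene, each in a separate well at 20 nM, were transfected into TC32 cells bearing either reporter construct. Luminescence was measured two days on, and per-gene comparison relied on seed-corrected Z values.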

| Sequence | seed-corrected z-score |
| --- | --- |
| AUCGUAGUCAGUGUAUCUG against PPARGC1B | -0.163 |
| AAAUGUACACCAUAUAAGC against ELOVL6 | -2.75 |
| UUGAGAGUAGAGACUGAGC against MKL2 | -0.474 |
| UUAUCUAUAACAGAGUAUG against DCBLD2 | 0.479 |
| UUCUUGAUCUUGGAUCUUU against DLX5 | -0.846 |
| UCUGAAUCCACUAACACUG against TMEM87B | -0.0559 |
| AAUGAGAAUAAAGUCUACC against OR51A4 | -2.31 |
| UAAUUGCUGAUAUUCGAGC against EPB41L3 | -0.247 |
| UGAAAGCGCAGAUCUGUCU against HIST1H3G | -0.148 |
| UCACUGUCGCCGUCAAAGC against CCKBR | -2.68 |
| UAGGAUCCAGGGUUAGUUU against RPL18 | -2.17 |
| AAACUUCCUAUUAUCGACC against SPRED2 | -0.704 |
| UCUUUGUUCCAUCAUGACC against NDUFAF7 | 0.211 |
| ACAAUGUAUACUGUAGUCC against CDHR2 | 0.247 |
| UUUGUCCUUAGUAAUGAAU against HOXA13 | -0.568 |
| UCAGUUGCUUAUGAUAGUC against CCDC73 | -2.71 |
| UCUUCGUUCUUGUCGAUCU against MED15 | 2.07 |
| UCUGGUACAUUCGAUAGCG against PTGFRN | 0.714 |
| UAUUGAAGGACUCCUGAUC against RAB1A | 0.0899 |
| ACAUGGCUGAUUAAUGUGG against ZNF890P | -0.143 |
| UAGUCAACGUUGGACACGG against PRR22 | 0.319 |

| Sequence | seed-corrected z-score |
| --- | --- |
| UGAAUUUCCGGUGCUUGCC against PDGFB | -0.605 |
| UAUGGUUAGAAGAUAUCCC against IDS | 1.1 |
| UAACAUACUGGUCCCAUUG against PCTP | -1.08 |
| UUAAACUUCACGUUGUCCU against RPL38 | -2.01 |
| UGUCUAAUGACAAUGCUGU against UBR5 | -0.38 |
| UCAAUCAUCCGUGAGUUGC against WBSCR22 | 0.315 |
| UCAAUCUCAACGGUCACCG against NLRP1 | 1.3 |
| AGCUGCUAAACUUUCAUCC against JAKMIP2 | -2.59 |
| UGCGCGAUGAUGAGUACCG against ABCB9 | 0.705 |
| UCUACUAUCAUUGUCCCUU against TAL1 | 0.0482 |
| UAUAGCGAAGGGACAAACC against LRRTM3 | 0.0787 |
| UACAGAUCCGCGAUGUACU against RCN3 | 0.823 |
| UCAAUUCUGAGCUUCGGUC against SPATA13 | 0.999 |
| UGUACGAUGAAGGUCAUGC against SLC34A2 | -0.00732 |
| UUCAGCAUUUGAUUCAAUC against HTRA4 | -0.127 |
| UUGUGAACAGUUGAGGUGC against OSBP2 | -0.0205 |
| UCAAUGCCUCUGAUUGUUG against SPATA31D5P | -1.51 |
| UUUGAGGAAAGGAACUGCC against FAM228A | 0.28 |
| AAAGAUUAAGGUACCAUAG against OR5J2 | 0.72 |
| UACAUGGUAAUAACUUUUC against MARCKS | -0.217 |
| UGUUGAUAAGUUACCAUCC against GPCPD1 | 0.968 |

| Sequence | seed-corrected z-score |
| --- | --- |
| AAUGUUGUUCUGUUUGUCC against FAM122C | -1.09 |
| UUCAAUAUCAUUCCGAGGC against C6orf62 | 0.77 |
| UUCUAUGCAAUCCAAAACC against DGKB | 0.554 |
| UUGGAGAUCAAUCCAGCCU against CBFB | 0.537 |
| UUUUCUAAUAUGCUAACUG against BMP8A | -0.422 |
| AAUUUGCUAAAUCGUAUUC against CLLU1 | -0.521 |
| UUAUACACGAGGAAGAUGU against TMEM169 | -0.406 |
| UCUCUAAAAGGUGUCUUGC against SH3RF2 | 0.606 |
| UACGAUAUUGUUGCUACAG against SLIT2 | -0.0537 |
| UUUUGGUCGUCGUUCUUCU against COMP | -2.12 |
| UUAACCGAUAUAUCCAUGG against LRRTM4 | 0.0172 |
| UUUCUGCACAGGAAUAUCG against CD37 | -3.03 |
| UGAGUUUCCAUGCAUAGGA against GOLGA7 | -3.67 |
| UUUGAGGCCGUUGAGGGUG against ELAVL3 | -0.487 |
| UUGCUGAACGCGAUGAUCU against PRDX2 | 0.201 |
| UUAUCGAUGUCUUCGUGCC against GCK | -0.301 |
| UAUCUUUUCCCAGUUGGAC against MSRB3 | -2.11 |
| UUCAUUAUUAUCUCAGGAG against RFC3 | -1.02 |
| UGUUCAACGAGGGUAUAGC against ZNF416 | 0.828 |
| UUGACUACCAGGAAAGGCU against KRT86 | -0.062 |
| ACAUAUAGUAUCAUUAUGG against SLC35D2 | 0.0309 |

| Sequence | seed-corrected z-score |
| --- | --- |
| UUCUCAUCGAGCCUGAAGU against FAM187B | 1.36 |
| UAGAGGAUAAUGUUCUCGG against ABHD17C | -12.1 |
| UAAGAUAUCUGACCACUAG against ZNF620 | 0.641 |
| UGCGUGAACCUCUUGAACA against TNFAIP2 | 0.027 |
| UGAUGGUUGAAAUACUGGU against CITED2 | -2.05 |
| UGUAUUUGAAGACUUUCCC against ZNF485 | 0.182 |
| UGUCGUUUUUGUAUCCUUG against CAGE1 | -1.32 |
| UAAGUUUAUAGUUGGGAAC against RPS25P6 | -0.0501 |
| UUGGACAAAAGAUAAGAGC against SNRNP40 | -0.258 |
| UAAGGCCCAAAUUUGUCUC against HSF4 | -0.0642 |
| UGGUCUAUAGUAUUCAUGC against YTHDF2 | -0.0088 |
| UCUGGAGUGUUUGGGCUGC against CICP18 | -3.73 |
| UUUCGCAGUUGUAAGACCG against CROCCP3 | 0.0641 |
| ACCAGUAUAACCCAGAGUC against FCGR1A | 0.036 |
| UUUAGAGGCAGGGAGAAGC against MT1XP1 | -2.16 |
| UCUAGGGUCACUGUGACGG against RGS9BP | -0.834 |
| UUGAUUUCCACGUUGCAUC against SLC10A2 | -2.5 |
| UUCGGUAAGACAUCAGUGG against STAG2 | 0.75 |
| AUACGUGAUACUUCCCUCC against MS4A13 | -1.19 |
| UUUUCUCCCUUUAUAAGGC against OXCT1 | 1.02 |
| UUCGUAUUAAGAACUGCAG against PSMD1 | -2.79 |
